Data taken from PubChem BioAssay (NCI).
This is part of a sample that, as a whole, favours compounds with a hit. Of some 83,000 tested, about 20% had one in any assay.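 Assay: single dose, 48 h. Readout: percent growth (0 = no net growth; negative = cell death). Active: <10.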 A number with no mark means an inactive call. The source made the active and inactive calls.

Each molecule was assayed on IGROV1 ovarian (assay: NCI-60 one-dose screen, 48 h (100 = growth as untreated, 0 = no growth, -100 = all killed)). Settings: 10 µM.
Protocol: Growth inhibition of the IGROV1 human tumor cell line is measured as a screen for anti-cancer activity. Cells are grown in 96 well plates and exposed to the test compound for 48 hours. Compounds are tested at a single concentration, which is 10^-5 M for most compounds. The reported endpoint is percent growth (GI% or GIPRCNT), where numbers from 0 - 100% represent growth inhibition, and numbers from -100% - 0 represent cell death. For example, a value of 40 represents 60% growth inhibition. A value of 0 means no net growth occurred over the course of the experiment. A value of -40 indicates 40% of cells at the beginning of the experiment died by the end of the experiment. A value of -100 means all cells are dead at the end of the experiment.
NCI-60 Human Tumor Cell Lines Screen was performed using the standard one-dose NCI protocol, which is described in more detail at https://dtp.cancer.gov/discovery_development/nci-60/default.htm.
Compounds with GIPRCNT values below 10 were considered active. Activity score was based on GIPRCNT using the following formula: […]
Score is 0 for GIPRCNT values of 100 or above, 50 for GIPRCNT values of 0, and 100 for GIPRCNT values of -100.
Work on `Cc1cc(CSc2ccccc2C(=O)N2CC=C(c3ccccc3)CC2)on1` yielded a growth of 92.2%. Molecule `S=c1cnc2ccccc2[nH]1` has a growth of 97.2%. `COc1cc(C2C(C#N)=C(N)Oc3cc(O)ccc32)cc(OC)c1OC` (stereo not given) showed a growth of 34.9%. With `Nc1ccn(Cc2nnc(CCC(=O)c3nc4ccccc4[nH]3)o2)c(=O)n1` the growth was 65.3%. In the case of `CN(C)CCCOc1ccc(OCCCN(C)C)c2c1C(=O)c1ccccc1C2=O`, the growth is reported as 3.65% (active). `CCCc1nc(C(C)(C)O)c(C(=O)O)n1Cc1ccc(-c2ccccc2-c2nn[nH]n2)cc1` showed a growth of 114%. Work on `Cc1ccc(C2=NN(c3ccc(S(C)(=O)=O)cc3)C(=O)CC2)cc1` yielded a growth of 59.2%. For `Cc1cc(NC(=O)c2ccc(C)c(Nc3nccc(-c4cccnc4)n3)c2)cc(-n2cnc(C)c2)c1`, the growth was 32.3%. Molecule `CN1C(=O)C2(Nc3cc(Cl)ccc3S2)c2cc(Cl)ccc21` (stereo not given) has a growth of 102%. In the case of `COc1cc(Cc2cc(-c3ccccc3)n[nH]c2=O)cc(OC)c1OC`, the growth is reported as 63.3%. `NC(N)=N/N=C(\c1ccccc1)C(O)c1ccccc1` (stereo not given) showed a growth of 100%. For `COc1cc(/C=C2\CCCC3=C2NC(N)=NC3c2cc(OC)c(OC)c(OC)c2)cc(OC)c1OC` (stereo not given), the growth was -19.4% (active). `CNC(=O)c1cn(C2CC2)c2cc(N3CCN(C(=O)c4cc(OC)c(OC)c(OC)c4)CC3)c(F)cc2c1=O` gave a growth of 102%. For `COc1cc(NC(=O)Nc2cnc(Nc3ccc(N4CCOCC4)cc3)nc2Oc2cccc(OC)c2)cc(OC)c1`, the growth was 43.4%. Work on `CC(=O)Oc1cc(OC(C)=O)c2ccccc2c1OC(C)=O` yielded a growth of 63.1%. With `CCCC1(CN2c3ccccc3Sc3ccc(Cl)cc32)CCN(CC)C1` (stereo not given) the growth was -42.7% (active). In the case of `CC[C@@H]1NC(=O)[C@H]([C@H](O)[C@H](C)C/C=C/c2ccc(CN3C(=O)CCCC3=O)cc2)N(C)C(=O)[C@H](C(C)C)N(C)C(=O)[C@H](CC(C)C)N(C)C(=O)[C@H](CC(C)C)N(C)C(=O)[C@@H](C)NC(=O)[C@H](C)NC(=O)[C@H](CC(C)C)N(C)C(=O)[C@H](C(C)C)NC(=O)[C@H](CC(C)C)N(C)C(=O)CN(C)C1=O`, the growth is reported as 58.2%. In the case of `COc1cc(-c2csc(NC(=O)Nc3ccc(Cl)c(C(F)(F)F)c3)n2)cc(OC)c1OC`, the growth is reported as 25.2%. In the case of `C/C=C/C1=CN2C(=O)c3cc(OC4OC(C)C(NC)C(C)(O)C4O)c(C)c(O)c3N=C[C@@H]2C1` (stereo not given in full), the growth is reported as -22.7% (active). `COc1cc2c3c(n(C4CCN(C)CC4)c(=O)c2cc1OC)-c1cc2c(cc1C3=O)OCO2` was tested, and the growth was 66.9%. `COc1cc(-c2nn(-c3ccc(NC(=O)NCCCNC(=O)c4ccccc4)cc3)cc2-c2ccncc2)ccc1Cl` gave a growth of 38.1%. In the case of `O=C(CCCCC(=O)Oc1c(Cl)cc(Cl)cc1[N+](=O)[O-])Oc1c(Cl)cc(Cl)cc1[N+](=O)[O-]`, the growth is reported as 101%. `O=C(CCNC(=O)c1nc(-c2ccccc2)n(-c2ccc(Cl)cc2)n1)NO` gave a growth of 102%. For `COc1ccc(C(=O)N2C=Cc3ccccc3C2C#N)cc1` (stereo not given), the growth was 114%. Work on `Nc1cc(-c2ccc(Cl)cc2)nn1-c1nc2ccccc2nc1Cc1ccccc1` yielded a growth of 94.9%. `COc1ccc(Cc2cnc(N)nc2N)cc1OC` gave a growth of 112%. For `O=C(Nc1cccc2c1CCCC2)c1cc2ccccc2cc1O`, the growth was 32.1%. For `Cc1cc(Cl)ccc1Nc1nc(C(F)(F)F)ccc1C(=O)N/N=C/c1c(Cl)cccc1Cl`, the growth was 4.15% (active). `CCOc1ccccc1/C=N\N=C\c1ccccc1O` gave a growth of 95.8%. For `O=C(O)c1cn(C2CC2)c2cc(N3CCN(C(=O)c4cc(-c5ccc(Cl)cc5)nc5ccccc45)CC3)c(F)cc2c1=O`, the growth was 51.4%. With `CC(C)C[C@H](NC(=O)Cn1cccc(CNC(=O)c2ccccc2)c1=O)B(O)O` the growth was 51.5%. In the case of `CN(C)c1ccc(/C=N/NC(=O)c2ccccc2Nc2cccc(C(F)(F)F)c2)cc1`, the growth is reported as 69.1%. `O=C(O)c1ccc(-n2cc(CNc3ccc(Cl)cc3)c(-c3ccccc3)n2)cc1` showed a growth of 92.1%. `CC[C@H]1OC(=O)[C@H](C)[C@@H](O[C@H]2C[C@@](C)(OC)[C@@H](O)[C@H](C)O2)[C@H](C)[C@@H](O[C@@H]2O[C@H](C)C[C@H](N(C)C)[C@H]2O)[C@](C)(OC)C/C(C)=C2/O[C@@]1(C)C=C2C` gave a growth of 58.1%. For `Cc1cc(CC(C)CC(C)(C)C)n(O)c(=O)c1` (stereo not given) (tested in a mixture with another compound), the growth was 9.36% (active). Work on `COCCn1cc(-c2nc(-c3cccnc3)cs2)c2cc(F)ccc21` yielded a growth of 110%. With `Cc1c(Cl)cccc1NC(=O)CCCl` the growth was 104%. Work on `COc1ccc(-c2n[nH]nc2-c2cc(OC)c3c(c2OC)OCO3)cc1` yielded a growth of 45.3%. `Cc1ccc(S(=O)(=O)N(C)CCCCCC(=O)O)cc1` gave a growth of 99.4%. Molecule `CCNc1nc(C(F)(F)F)nc2c1sc(=S)n2-c1ccccc1` has a growth of 102%.
